Measurements taken from PubChem BioAssay (EPA / NIEHS).
The source made the active and inactive calls. The calls were made as follows: active = hit-call score of the fitted dose curve at least 0.9, where 1 is the maximum; inactive = score below 0.9.

Key:
[1] = ATG_CRE_CIS: Attagene CIS-FACTORIAL HepG2 Assay for human cAMP Responsive Element (CRE) binding protein 3 (AID 2282926); conditions: HepG2 CRE cis-reporter, Attagene multiplexed mRNA; actives raise or lower the signal
How it was run: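 Assay format: transient reporter transfection of HepG2, 24 h treatment, total RNA isolation with DNase I step. Reporter abundance read by fluorescence after PCR and capillary separation; DMSO-normalised gain or loss fitting.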

[2] = target: CCAAT/enhancer-binding protein beta (Homo sapiens) (UniProt P17676); assay: ATG_C_EBP_CIS: Attagene CIS-FACTORIAL HepG2 Assay for human CCAAT/Enhancer Binding Protein (C/EBP) beta (AID 2282927); conditions: HepG2 Attagene cis-factorial transcription factor reporter; actives raise or lower the signal
How it was run: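 Following a 24 h incubation with test chemical, transfected HepG2 cells yielded RNA whose reporter transcripts were quantified by RT-PCR and fluorescent capillary electrophoresis, with DMSO serving as baseline for bidirectional fitting.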

[3] = ATG_CMV_CIS: Attagene CIS-FACTORIAL HepG2 Assay for human CMV (Internal Marker) (AID 2282928); conditions: HepG2 CMV promoter reporter, transcription factor profiling; actives raise or lower the signal;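 also: endpoint acts as a background internal control marker rather than a target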
How it was run: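 Fluorescence intensity of RT-PCR-derived reporter fragments, resolved by capillary electrophoresis, gives the signal. HepG2 liver cells bearing transfected cis-element reporters were treated 24 h; activity in either direction was fit relative to DMSO-treated controls.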

[4] = ATG_DR4_LXR_CIS: Attagene CIS-FACTORIAL HepG2 Assay for human Liver X Receptor (LXR), DR4 submotif (AID 2282929); conditions: HepG2 Attagene DR4 cis-reporter, mRNA transcription; actives raise or lower the signal
How it was run: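 Cells were transfected with multiple reporter transcription units, exposed to chemicals for 24 hours, then lysed for RNA. Reporter mRNA induction was measured by RT-PCR with capillary electrophoresis detection and fitted in both directions relative to DMSO.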

[5] = target: Aryl hydrocarbon receptor (Homo sapiens) (UniProt P35869); assay: ATG_Ahr_CIS: Attagene CIS-FACTORIAL HepG2 Assay for human Aryl Hydrocarbon Receptor (Ahr) (AID 2282930); conditions: HepG2 AhR cis-factorial reporter transcription; actives raise or lower the signal
How it was run: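 Values derive from bidirectional fitting against DMSO negative control. Underlying signal: cis-element reporter mRNA in transiently transfected HepG2, harvested 24 h post-dose and measured by RT-PCR plus capillary electrophoresis.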

[6] = ATG_AP_2_CIS: Attagene CIS-FACTORIAL HepG2 Assay for human Activator Protein 2 (AP-2) (AID 2282932); conditions: HepG2 AP-2 cis-reporter, Attagene transcription factor profiling; actives raise or lower the signal
How it was run: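 Cells (HepG2) transfected with promoter-driven reporter constructs, treated 24 h. Total RNA reverse-transcribed, reporter cDNA PCR-amplified, FAM-labelled by primer extension, digested, resolved by capillary electrophoresis. Activity fitted both directions versus DMSO.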

[7] = ATG_BRE_CIS: Attagene CIS-FACTORIAL HepG2 Assay for human Bone Morphogenetic Protein (BMP) Response Element (BRE) (AID 2282933); conditions: HepG2 BMP response element reporter, Attagene transcription factor profiling; actives raise or lower the signal
How it was run: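 A HepG2 multiplex reporter system measured inducible reporter mRNA 24 h post-dosing. Detection: RT-PCR, 6-FAM primer extension, HpaI digestion, capillary electrophoresis. Activity fitted bidirectionally relative to DMSO.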

[8] = target: Retinoic acid receptor alpha (Homo sapiens) (UniProt P10276); assay: ATG_DR5_RAR_CIS: Attagene CIS-FACTORIAL HepG2 Assay for human Retinoic Acid Receptor Alpha (RARE), DR5 submotif (AID 2282934); conditions: HepG2 Attagene cis-factorial RARE DR5 reporter, mRNA; actives raise or lower the signal
How it was run: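 Endpoint fitted in both directions relative to DMSO as negative control. It reflects DR5 cis-element reporter mRNA induction in transiently transfected HepG2 cells, measured 24 h after dosing through RT-PCR and fluorescent capillary electrophoresis.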

[9] = target: Transcription factor E2F1 (Homo sapiens) (UniProt Q01094); assay: ATG_E2F_CIS: Attagene CIS-FACTORIAL HepG2 Assay for human E2F Transcription Factor 1 (AID 2282935); conditions: HepG2 Attagene cis-reporter, E2F reporter RNA transcripts; actives raise or lower the signal
How it was run: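 First, HepG2 cells were transfected with reporter transcription units. Next, they were dosed for 24 h. Then RNA was isolated, converted to cDNA, PCR-amplified, FAM-labeled, HpaI-digested and analyzed by capillary electrophoresis.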

[10] = ATG_E_Box_CIS: Attagene CIS-FACTORIAL HepG2 Assay for human Enhancer Box (E-box) (AID 2282936); conditions: HepG2 E-box cis-reporter transcription, actives raise or lower the signal
How it was run: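 Endogenous transcription factor activity was sensed in human HepG2 liver cells through transfected cis-promoter reporter units. After 24 h of dosing, total RNA was reverse-transcribed and reporter cDNA resolved by capillary electrophoresis.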

[11] = ATG_M_61_CIS: Attagene CIS-FACTORIAL HepG2 Assay for M61 Transcription Factor (Internal Marker) (AID 2282937); conditions: HepG2 Attagene CIS-FACTORIAL M61 internal marker reporter; actives raise or lower the signal
How it was run: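 Cells were transfected with reporter units under cis-regulatory promoters, treated with chemicals for 24 h, then lysed for RNA. Reporter transcripts were quantified by RT-PCR and capillary electrophoresis, and activity was fitted bidirectionally against DMSO.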

[12] = ATG_EGR_CIS: Attagene CIS-FACTORIAL HepG2 Assay for human Early Growth Response 1 (EGR1) (AID 2282938); conditions: HepG2 Attagene CIS-FACTORIAL EGR reporter mRNA; actives raise or lower the signal
How it was run: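 Endogenous TF activity in HepG2 liver cells was gauged through cis-promoter reporter constructs transiently transfected. After 24 h dosing, reporter mRNA was quantified by RT-PCR and capillary electrophoresis, and curves fitted in both directions versus DMSO.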

[13] = ATG_M_19_CIS: Attagene CIS-FACTORIAL HepG2 Assay for M19 Transcription Factor (Internal Marker) (AID 2282939); conditions: HepG2 Attagene CIS-FACTORIAL M19 internal marker reporter; actives raise or lower the signal
How it was run: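 Chemical-treated HepG2 (24 h) with MRTU constructs; reporter transcripts detected by fluorescent RT-PCR fragment analysis on capillary electrophoresis. Internal background marker, DMSO as baseline.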

[14] = ATG_Ets_CIS: Attagene CIS-FACTORIAL HepG2 Assay for human Erythroblast Transformation Specific (ETS) (AID 2282941); conditions: HepG2 ETS cis-reporter transcription, actives raise or lower the signal
How it was run: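 Multiplexed reporter transcript profiling: HepG2, 24 h treatment, total RNA to cDNA, PCR, 6-FAM labelling, HpaI cut, capillary electrophoresis. Gain- or loss-of-signal fitted against DMSO.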

[15] = target: Hepatocyte nuclear factor 3-beta (Homo sapiens) (UniProt Q9Y261); assay: ATG_FoxA2_CIS: Attagene CIS-FACTORIAL HepG2 Assay for human Forkhead box A2 (FOXA2) (AID 2282942); conditions: HepG2 cis-reporter transcription factor activity, 24 h; actives raise or lower the signal
How it was run: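 Endogenous transcription factor activity was read in HepG2 cells carrying transiently transfected cis-promoter reporter units. After 24 h dosing, reporter mRNA was quantified by RT-PCR and capillary electrophoresis, and values fitted bidirectionally versus DMSO.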

[16] = ATG_FoxO_CIS: Attagene CIS-FACTORIAL HepG2 Assay for human Forkhead box O (FoxO) (AID 2282943); conditions: HepG2 Attagene cis-reporter, FoxO element, mRNA; actives raise or lower the signal
How it was run: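 Values reflect reporter mRNA induction or loss in HepG2 cells 24 h post-dosing, fitted bidirectionally with DMSO as negative control and baseline. Detection used RT-PCR and fluorescence capillary electrophoresis.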

[17] = ATG_GATA_CIS: Attagene CIS-FACTORIAL HepG2 Assay for human GATA Binding Protein (AID 2282944); conditions: HepG2 GATA cis-element reporter, Attagene multiplex mRNA; actives raise or lower the signal
How it was run: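 Transfected cis-reporter HepG2 cells were treated with chemicals for 24 hours. Total RNA was then converted to cDNA, amplified with reporter-specific primers and analysed by fluorescent capillary electrophoresis, using DMSO-treated wells as baseline.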

[18] = ATG_GLI_CIS: Attagene CIS-FACTORIAL HepG2 Assay for human Zinc Finger Protein GLI1 (AID 2282945); conditions: HepG2, Attagene cis-factorial reporter mRNA, GLI element; actives raise or lower the signal
How it was run: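 HepG2 cells transiently transfected with cis-promoter multiplexed reporter units report endogenous transcription factor activity. After 24 h chemical exposure, reporter mRNA was quantified by RT-PCR, 6-FAM labelling, HpaI digestion and capillary electrophoresis, with bidirectional fitting against DMSO.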

[19] = ATG_AP_1_CIS: Attagene CIS-FACTORIAL HepG2 Assay for human Activator Protein 1 (AP-1) (AID 2282931); conditions: HepG2 Attagene cis-factorial AP-1 reporter mRNA; actives raise or lower the signal
How it was run: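 Endogenous transcription-factor activity in human HepG2 liver cells is read through a cis-promoter reporter transcript, sampled 24 h after dosing. Detection uses RT-PCR with capillary electrophoresis; values come from bidirectional fitting relative to DMSO.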

Measured: outcome

CCAAT/enhancer-binding protein beta (Homo sapiens), sequence (P17676 whole entry, looked up): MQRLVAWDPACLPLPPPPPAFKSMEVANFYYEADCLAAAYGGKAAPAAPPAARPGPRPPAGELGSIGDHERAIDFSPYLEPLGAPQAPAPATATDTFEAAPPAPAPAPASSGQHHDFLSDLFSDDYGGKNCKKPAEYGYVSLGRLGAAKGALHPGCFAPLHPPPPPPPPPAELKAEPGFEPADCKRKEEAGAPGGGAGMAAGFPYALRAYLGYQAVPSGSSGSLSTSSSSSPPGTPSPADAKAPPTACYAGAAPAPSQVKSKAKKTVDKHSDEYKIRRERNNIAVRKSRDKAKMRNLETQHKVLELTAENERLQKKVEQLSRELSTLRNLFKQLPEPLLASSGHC
Retinoic acid receptor alpha (Homo sapiens), sequence (P10276 whole entry, looked up): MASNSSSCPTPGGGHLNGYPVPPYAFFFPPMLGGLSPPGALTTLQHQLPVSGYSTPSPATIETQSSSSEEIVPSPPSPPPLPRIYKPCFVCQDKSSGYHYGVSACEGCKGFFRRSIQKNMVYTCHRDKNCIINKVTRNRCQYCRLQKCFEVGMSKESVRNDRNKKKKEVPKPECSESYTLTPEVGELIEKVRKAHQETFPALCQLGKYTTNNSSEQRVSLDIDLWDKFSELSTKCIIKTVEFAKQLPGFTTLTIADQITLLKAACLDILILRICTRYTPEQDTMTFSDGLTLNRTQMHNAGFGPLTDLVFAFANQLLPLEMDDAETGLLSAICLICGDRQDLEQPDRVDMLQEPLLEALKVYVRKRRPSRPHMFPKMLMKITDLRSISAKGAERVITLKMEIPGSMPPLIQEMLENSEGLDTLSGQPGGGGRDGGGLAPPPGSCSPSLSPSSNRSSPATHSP
Transcription factor E2F1 (Homo sapiens), sequence (Q01094 whole entry, looked up): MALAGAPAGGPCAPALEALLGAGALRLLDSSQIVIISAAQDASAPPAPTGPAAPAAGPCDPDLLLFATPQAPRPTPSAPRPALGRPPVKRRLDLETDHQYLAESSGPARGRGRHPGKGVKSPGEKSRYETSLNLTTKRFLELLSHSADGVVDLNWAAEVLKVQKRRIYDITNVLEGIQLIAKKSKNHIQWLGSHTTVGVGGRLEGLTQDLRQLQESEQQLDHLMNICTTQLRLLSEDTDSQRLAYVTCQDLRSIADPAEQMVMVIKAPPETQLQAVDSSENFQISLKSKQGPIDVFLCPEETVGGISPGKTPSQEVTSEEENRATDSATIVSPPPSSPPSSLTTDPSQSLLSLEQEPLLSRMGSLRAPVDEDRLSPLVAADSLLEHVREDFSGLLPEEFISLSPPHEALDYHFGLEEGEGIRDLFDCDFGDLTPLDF
Hepatocyte nuclear factor 3-beta (Homo sapiens), sequence (Q9Y261 whole entry, looked up): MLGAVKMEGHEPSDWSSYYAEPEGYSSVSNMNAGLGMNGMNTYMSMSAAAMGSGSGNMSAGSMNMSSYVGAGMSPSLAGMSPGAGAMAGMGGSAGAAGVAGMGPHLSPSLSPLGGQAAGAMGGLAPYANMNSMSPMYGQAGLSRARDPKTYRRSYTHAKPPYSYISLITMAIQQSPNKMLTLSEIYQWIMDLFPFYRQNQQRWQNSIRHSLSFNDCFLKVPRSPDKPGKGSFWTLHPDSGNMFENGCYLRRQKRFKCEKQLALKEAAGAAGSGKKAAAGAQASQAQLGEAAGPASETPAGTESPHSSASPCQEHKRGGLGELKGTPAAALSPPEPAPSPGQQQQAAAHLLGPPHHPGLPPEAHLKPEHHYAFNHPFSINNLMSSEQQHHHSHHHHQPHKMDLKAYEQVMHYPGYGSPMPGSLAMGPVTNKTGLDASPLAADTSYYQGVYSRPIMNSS
Aryl hydrocarbon receptor (Homo sapiens), sequence (P35869 whole entry, looked up): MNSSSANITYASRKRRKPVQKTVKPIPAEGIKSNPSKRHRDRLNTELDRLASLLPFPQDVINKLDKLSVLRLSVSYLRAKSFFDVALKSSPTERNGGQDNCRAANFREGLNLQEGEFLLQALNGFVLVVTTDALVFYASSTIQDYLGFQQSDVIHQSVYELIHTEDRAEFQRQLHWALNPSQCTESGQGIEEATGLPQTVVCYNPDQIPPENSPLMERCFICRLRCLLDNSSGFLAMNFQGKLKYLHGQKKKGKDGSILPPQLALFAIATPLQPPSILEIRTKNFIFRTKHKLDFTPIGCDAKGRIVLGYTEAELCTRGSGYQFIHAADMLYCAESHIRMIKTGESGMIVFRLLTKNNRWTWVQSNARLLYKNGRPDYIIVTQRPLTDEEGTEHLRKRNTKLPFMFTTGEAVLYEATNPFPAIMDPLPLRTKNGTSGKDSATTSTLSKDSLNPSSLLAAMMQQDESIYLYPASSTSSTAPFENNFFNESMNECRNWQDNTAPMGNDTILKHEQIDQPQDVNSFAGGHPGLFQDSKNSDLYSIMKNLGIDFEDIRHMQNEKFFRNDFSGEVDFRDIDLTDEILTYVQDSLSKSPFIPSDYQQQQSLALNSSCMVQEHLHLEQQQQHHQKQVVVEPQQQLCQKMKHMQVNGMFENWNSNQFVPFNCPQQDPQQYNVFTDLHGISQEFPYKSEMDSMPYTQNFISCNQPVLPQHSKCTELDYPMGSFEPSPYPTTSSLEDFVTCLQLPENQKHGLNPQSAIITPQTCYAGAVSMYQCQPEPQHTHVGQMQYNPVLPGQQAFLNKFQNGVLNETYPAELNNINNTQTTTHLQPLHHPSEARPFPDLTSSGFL

CC(C)Nc1nc(N)nc(Cl)n1
not listed: [19]
inactive: all other assays above

ON=C1CCCCC1
not listed: [4] | [16]
inactive: all other assays above

CCCC(=O)c1ccccc1
not listed: [19]
inactive: all other assays above

CCC(=O)O[C@@H]1C[C@H]2CC[C@]1(C)C2(C)C
not listed: [16] | [19]
inactive: all other assays above
